# In PubChem BioAssay (EPA / NIEHS):
# Inconclusive results are not listed. Activity calls are given as the source filed them. The calls were made as follows, unless noted: active = hit-call score of the fitted dose curve at least 0.9, where 1 is the maximum; inconclusive = response in the unintended direction; inactive = score below 0.9.
# How the values were obtained:
# [1] = CCTE_Harrill_HTTr_Viability_DMEM_6hr: (Pilot) CCTE's 6-hour Cell Viability Assessment for the High-Throughput Transcriptomics (HTTr) Platform, in MCF-7 cells cultured in DMEM + 10% fetal bovine serum, Harrill Lab (AID 2283973; active = hit-call score of the fitted dose curve at least 0.9, where 1 is the maximum; inactive = score below 0.9)
# Outline: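 Propidium iodide uptake imaged by high-content analysis after six hours of chemical treatment in an eight-concentration series. Cells: MCF-7 grown in DMEM with 10% fetal bovine serum; DMSO as baseline.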
# [2] = CCTE_Harrill_HTTr_Viability_DMEM_12hr: (Pilot) CCTE's 12-hour Cell Viability Assessment for the High-Throughput Transcriptomics (HTTr) Platform, in MCF-7 cells cultured in DMEM + 10% fetal bovine serum, Harrill Lab (AID 2283974; active = hit-call score of the fitted dose curve at least 0.9, where 1 is the maximum; inactive = score below 0.9)
# Outline: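 Propidium iodide dye exclusion imaged by high-content microscopy after 12 h chemical exposure (eight concentrations) of MCF-7 cells grown in DMEM plus 10% FBS; values fitted in both directions relative to DMSO.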
# [3] = CCTE_Harrill_HTTr_Viability_DMEM_24hr: (Pilot) CCTE's 24-hour Cell Viability Assessment for the High-Throughput Transcriptomics (HTTr) Platform, in MCF-7 cells cultured in DMEM + 10% fetal bovine serum, Harrill Lab (AID 2283975; active = hit-call score of the fitted dose curve at least 0.9, where 1 is the maximum; inactive = score below 0.9)
# Outline: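 Pilot study: propidium iodide dye exclusion, imaged by high content microscopy, after 24 h compound exposure (eight concentrations) in MCF-7 cultured in DMEM + 10% fetal bovine serum; DMSO served as negative control and baseline.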
# [4] = CCTE_Harrill_HTTr_Viability_PRF_DMEM_6hr: (Pilot) CCTE's 6-hour Cell Viability Assessment for the High-Throughput Transcriptomics (HTTr) Platform, in MCF-7 cells cultured phenol red-free DMEM + 10% charcoal-stripped fetal bovine serum, Harrill Lab (AID 2283976; active = hit-call score of the fitted dose curve at least 0.9, where 1 is the maximum; inactive = score below 0.9)
# Outline: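 Membrane integrity by high-content imaging of propidium iodide uptake, six hours after dosing with eight concentrations. Cells: MCF-7 grown in phenol red-free DMEM plus 10% charcoal-stripped serum; DMSO serves as baseline for bidirectional fits.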
# [5] = CCTE_Harrill_HTTr_Viability_PRF_DMEM_12hr: (Pilot) CCTE's 12-hour Cell Viability Assessment for the High-Throughput Transcriptomics (HTTr) Platform, in MCF-7 cells cultured in phenol red-free DMEM + 10% charcoal-stripped fetal bovine serum, Harrill Lab (AID 2283977; active = hit-call score of the fitted dose curve at least 0.9, where 1 is the maximum; inactive = score below 0.9)
# Outline: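 Membrane integrity was scored via propidium iodide dye exclusion imaging, fitted in both directions relative to DMSO. Compounds ran as eight-point dilutions for 12 hours on MCF-7 grown in phenol red-free DMEM plus 10% charcoal-stripped serum.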
# PGR (gene 5241) = PGR (gene 5241) (UniProt P06401); experiment: TOX21_PR_LUC_Followup_Antagonist: Tox21 HEK293 Progesterone Receptor (PR) Antagonism Luciferase Follow-Up Assay (AID 2283938);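 also: curve fitted upward as signal gain over DMSO baseline despite antagonist label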
# Outline: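 Luciferase reporter in HEK293-PR-A-luc cells: 16 h compound treatment at 37C, ONE-Glo luminescence detection, DMSO as negative control and baseline.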
# [6] = TOX21_PR_LUC_Followup_Antagonist_viability: Viability Assessment in the Tox21 HEK293 Progesterone Receptor (PR) Antagonism Luciferase Follow-Up Assay (AID 2283940)
# Outline: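 Read-out: CellTiter-Glo ATP luminescence, loss of signal taken as reduced viability. Cells: HEK293-PR-A-luc, 3,000/well, 5 h settling, then 16 h compound exposure at 37C, 0% CO2.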
# [7] = TOX21_PR_LUC_Followup_Agonist_viability: Viability Assessment in the Tox21 HEK293 Progesterone Receptor (PR) Agonism Luciferase Follow-Up Assay (AID 2283941);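 also: loss of signal means cytotoxicity so actives lower viability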
# Outline: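 Cytotoxicity counter-screen: ATP content by CellTiter-Glo luminescence, loss of signal = reduced viability. HEK293-PR-A-luc, 3,000 cells/well, compound exposure 16 h, 37C.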
# [8] = target: T1, Thyroid hormone receptor alpha (Rattus norvegicus) + Thyroid hormone receptor beta (Rattus norvegicus) (UniProt P18113+P63059); experiment: TOX21_TR_LUC_GH3_Antagonist_Followup: Tox21 GH3 Thyroid Hormone Receptor Antagonism Luciferase Follow-Up Assay (AID 2283942)
# Outline: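 Loss of T3-driven (1.0 nM final) reporter activity in GH3 cells was read by ONE-Glo luminescence after 24 h incubation at 37C; 15-point compound series spanned 92 uM to 5nM final, 1,500 cells/well.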
# THRA (gene 7067) [9] = target: THRA (gene 7067) (UniProt P10827); experiment: TOX21_TRA_COA_Antagonist_Followup_ratio: Tox21 Thyroid Hormone Receptor alpha Antagonism through Coactivator Recruitment Follow-Up Assay, Ratio (AID 2283953)
# Outline: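 We measured antagonism of T3-type coactivator recruitment using a TR-FRET ratio (emission 520 and 495 nm) between a Tb-labelled anti-GST antibody on TRα LBD (2.5 nM) and SRC-2 peptide (200 nM). Activity was scaled between DMSO and T3 wells.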
# THRB (gene 7068) [10] = target: THRB (gene 7068) (UniProt P10828); experiment: TOX21_TRB_BLA_Antagonist_Followup_ratio: Tox21 Thyroid Hormone Receptor beta Antagonism Beta-lactamase (BLA) Follow-Up Assay, Ratio (AID 2283958)
# Outline: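 Read-out: blue/green (460:530 nm) ratio of cleaved to uncleaved CCF4-AM after 2 h at room temperature, fitted against DMSO baseline. HEK293T UAS-bla cells carrying GAL4-human TRβ LBD were exposed 18 h, 37C/5% CO2.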
# [11] = TOX21_TRB_BLA_Antagonist_Followup_viability: Viability Assessment in the Tox21 Thyroid Hormone Receptor beta Antagonism Beta-lactamase (BLA) Follow-Up Assay (AID 2283961)
# Outline: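 In the same wells as the reporter read, cell health was gauged by CellTiter-Glo ATP luminescence, with signal loss indicating reduced viability. Cells had been exposed to test compounds for 18 h.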
# THRB (gene 7068) [12] = target: THRB (gene 7068) (UniProt P10828); experiment: TOX21_TRB_COA_Antagonist_Followup_ratio: Tox21 Thyroid Hormone Receptor beta Antagonism through Coactivator Recruitment Follow-Up Assay, Ratio (AID 2283967)
# Outline: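 Coactivator recruitment to the GST-tagged TRb ligand-binding domain (5.0 nM) was read as the 520/495 nm TR-FRET ratio, using 200 nM fluorescein SRC-2 peptide and 2 nM terbium anti-GST. Scaled between DMSO and T3 wells; loss of signal fitted.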
# [13] = target: Retinoic acid receptor RXR-alpha (Homo sapiens) (UniProt P19793); experiment: TOX21_TR_RXR_BLA_Antagonist_Followup_ratio: Tox21 Thyroid Hormone Receptor beta Retinoid X Receptor alpha (RXRa) Antagonism Beta-lactamase (BLA) Follow-Up Assay, Ratio (AID 2283972)
# Outline: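 Compounds were tested in triplicate at 11 concentrations on RXRa-bla HEK293T cells for 16 h. Substrate cleavage ratio, normalized to DMSO, gave the endpoint.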
# [14] = TOX21_TR_RXR_BLA_Antagonist_Followup_viability: Viability Assessment in the Tox21 Thyroid Hormone Receptor beta Retinoid X Receptor alpha (RXRa) Antagonism Beta-lactamase (BLA) Follow-Up Assay (AID 2283979)
# Outline: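 Follow-up compounds (11 concentrations, triplicate) were incubated 16 h at 37C/5% CO2 with HEK293T RXRa-bla cells seeded at 2,500/well in charcoal-stripped-serum medium. ATP content by CellTiter-Glo luminescence gave viability; curves fitted in both directions against DMSO.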
# [15] = target: T1, Thyroid hormone receptor alpha (Rattus norvegicus) + Thyroid hormone receptor beta (Rattus norvegicus); experiment: TOX21_TR_LUC_GH3_Agonist_Followup: Tox21 GH3 Thyroid Hormone Receptor Agonism Luciferase Follow-Up Assay (AID 2283939)
# Outline: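 Agonist-mode confirmatory run: 15 concentrations (5 nM to 92 uM final) on GH3 rat pituitary cells, 24 h at 37C/5% CO2, T3 as positive control. Luminescence read with ONE-Glo after 30 min.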
# THRA (gene 7067) [16] = target: THRA (gene 7067) (UniProt P10827); experiment: TOX21_TRA_COA_Agonist_Followup_ratio: Tox21 Thyroid Hormone Receptor alpha Agonism through Coactivator Recruitment Follow-Up Assay, Ratio (AID 2283948; active = hit-call score of the fitted dose curve at least 0.9, where 1 is the maximum; inactive = score below 0.9)
# Outline: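 Agonist-mode biochemical TR-FRET with TRα LBD and SRC-2 coactivator peptide; activity expressed as percent of T3 response over DMSO baseline.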
# THRB (gene 7068) [17] = target: THRB (gene 7068) (UniProt P10828); experiment: TOX21_TRB_COA_Agonist_Followup_ratio: Tox21 Thyroid Hormone Receptor beta Agonism through Coactivator Recruitment Follow-Up Assay, Ratio (AID 2283963; active = hit-call score of the fitted dose curve at least 0.9, where 1 is the maximum; inactive = score below 0.9)
# Outline: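 GST-TRb LBD 5.0 nM + 0.10% BSA + cpd; add fluorescein-SRC-2 200 nM / Tb anti-GST Ab 2 nM; TR-FRET ex 340, em 520:495; norm DMSO 0%, T3 100%.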
# [18] = target: Retinoic acid receptor RXR-alpha (Homo sapiens) (UniProt P19793); experiment: TOX21_TR_RXR_BLA_Agonist_Followup_ratio: Tox21 Thyroid Hormone Receptor beta Retinoid X Receptor alpha (RXRa) Agonism Beta-lactamase (BLA) Follow-Up Assay, Ratio (AID 2283968)
# Outline: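 Read-out: blue/green (460:530 nm) FRET ratio from cleaved vs uncleaved CCF4 substrate, fitted for gain of signal relative to DMSO. Cells: HEK293T with RXRa-UAS-bla reporter; 16 h compound exposure, 11 concentrations, triplicate.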
# [19] = TOX21_TR_RXR_BLA_Agonist_Followup_viability: Viability Assessment in the Tox21 Thyroid Hormone Receptor beta Retinoid X Receptor alpha (RXRa) Agonism Beta-lactamase (BLA) Follow-Up Assay (AID 2283970)
# Outline: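 CellTiter-Glo ATP quantitation as viability read-out in RXRa-bla HEK293T cells (2,500/well, charcoal-stripped 2% FBS medium), 16h compound incubation at 37C. Loss of signal versus DMSO taken as cytotoxicity, analyzed by bidirectional curve fitting.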
# Sequence of THRB (gene 7068) (P10828 whole entry, looked up, the tested form may be a part): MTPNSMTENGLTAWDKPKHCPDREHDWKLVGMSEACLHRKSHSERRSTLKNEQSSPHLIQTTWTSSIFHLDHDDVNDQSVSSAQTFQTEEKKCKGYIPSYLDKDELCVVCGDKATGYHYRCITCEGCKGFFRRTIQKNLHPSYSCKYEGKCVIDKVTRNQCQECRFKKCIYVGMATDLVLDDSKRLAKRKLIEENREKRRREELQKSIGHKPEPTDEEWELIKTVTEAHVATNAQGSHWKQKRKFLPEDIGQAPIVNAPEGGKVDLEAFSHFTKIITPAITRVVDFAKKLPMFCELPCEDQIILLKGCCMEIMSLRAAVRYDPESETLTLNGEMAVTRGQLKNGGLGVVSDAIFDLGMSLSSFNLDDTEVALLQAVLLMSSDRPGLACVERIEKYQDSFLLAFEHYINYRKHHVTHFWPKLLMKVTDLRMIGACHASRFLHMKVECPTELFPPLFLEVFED
# Sequence of Retinoic acid receptor RXR-alpha (Homo sapiens) (P19793 whole entry, looked up): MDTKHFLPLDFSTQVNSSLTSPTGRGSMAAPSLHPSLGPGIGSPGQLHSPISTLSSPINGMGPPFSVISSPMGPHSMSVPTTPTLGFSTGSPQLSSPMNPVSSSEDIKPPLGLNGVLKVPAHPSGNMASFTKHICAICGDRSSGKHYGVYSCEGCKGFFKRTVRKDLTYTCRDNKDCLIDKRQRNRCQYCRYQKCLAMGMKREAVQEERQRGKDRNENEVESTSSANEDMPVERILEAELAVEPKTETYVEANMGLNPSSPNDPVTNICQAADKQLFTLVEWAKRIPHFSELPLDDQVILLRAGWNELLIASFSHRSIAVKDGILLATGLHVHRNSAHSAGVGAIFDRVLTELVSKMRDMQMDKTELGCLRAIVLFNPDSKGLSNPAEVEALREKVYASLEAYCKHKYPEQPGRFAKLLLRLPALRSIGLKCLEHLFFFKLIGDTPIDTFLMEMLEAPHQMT
# Sequence of THRA (gene 7067) (P10827 whole entry, looked up, the tested form may be a part): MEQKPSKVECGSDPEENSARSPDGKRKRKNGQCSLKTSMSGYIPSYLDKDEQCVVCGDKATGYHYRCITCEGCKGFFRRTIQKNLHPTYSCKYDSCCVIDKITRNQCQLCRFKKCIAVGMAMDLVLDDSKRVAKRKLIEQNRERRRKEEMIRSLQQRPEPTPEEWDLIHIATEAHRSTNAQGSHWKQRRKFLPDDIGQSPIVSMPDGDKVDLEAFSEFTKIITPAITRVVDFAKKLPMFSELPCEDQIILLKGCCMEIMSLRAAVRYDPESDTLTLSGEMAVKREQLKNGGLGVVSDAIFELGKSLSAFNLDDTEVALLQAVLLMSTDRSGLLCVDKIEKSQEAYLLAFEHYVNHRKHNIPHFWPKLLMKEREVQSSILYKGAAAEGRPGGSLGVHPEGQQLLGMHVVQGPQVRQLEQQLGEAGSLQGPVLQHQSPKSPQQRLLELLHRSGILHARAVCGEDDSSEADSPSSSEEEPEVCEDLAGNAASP
# Sequence of PGR (gene 5241) (P06401 whole entry, looked up): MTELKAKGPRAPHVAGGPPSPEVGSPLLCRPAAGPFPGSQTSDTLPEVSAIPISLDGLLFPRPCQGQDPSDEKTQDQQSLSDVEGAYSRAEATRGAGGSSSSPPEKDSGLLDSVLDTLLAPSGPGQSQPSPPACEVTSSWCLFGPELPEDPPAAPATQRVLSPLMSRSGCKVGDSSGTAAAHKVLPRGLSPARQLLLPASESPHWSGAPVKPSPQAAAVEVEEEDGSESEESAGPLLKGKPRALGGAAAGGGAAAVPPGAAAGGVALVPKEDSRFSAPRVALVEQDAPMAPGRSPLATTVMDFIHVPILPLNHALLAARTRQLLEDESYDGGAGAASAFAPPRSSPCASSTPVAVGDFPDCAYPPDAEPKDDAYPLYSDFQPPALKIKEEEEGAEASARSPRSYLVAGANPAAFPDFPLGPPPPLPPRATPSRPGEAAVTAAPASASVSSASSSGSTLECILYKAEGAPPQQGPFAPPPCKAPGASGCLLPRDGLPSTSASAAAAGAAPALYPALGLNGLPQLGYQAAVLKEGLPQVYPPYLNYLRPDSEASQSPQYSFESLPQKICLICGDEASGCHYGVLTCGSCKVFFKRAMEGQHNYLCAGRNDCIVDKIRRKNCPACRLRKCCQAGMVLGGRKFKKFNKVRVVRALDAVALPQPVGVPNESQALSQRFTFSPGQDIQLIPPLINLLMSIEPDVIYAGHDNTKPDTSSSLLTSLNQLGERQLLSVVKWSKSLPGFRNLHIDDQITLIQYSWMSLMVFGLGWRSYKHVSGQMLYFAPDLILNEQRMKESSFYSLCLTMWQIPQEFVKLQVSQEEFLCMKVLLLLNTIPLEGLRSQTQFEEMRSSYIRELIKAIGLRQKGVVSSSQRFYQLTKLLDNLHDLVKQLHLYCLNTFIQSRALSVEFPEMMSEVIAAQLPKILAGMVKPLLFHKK
# T1 sequence (P63059 whole entry, looked up): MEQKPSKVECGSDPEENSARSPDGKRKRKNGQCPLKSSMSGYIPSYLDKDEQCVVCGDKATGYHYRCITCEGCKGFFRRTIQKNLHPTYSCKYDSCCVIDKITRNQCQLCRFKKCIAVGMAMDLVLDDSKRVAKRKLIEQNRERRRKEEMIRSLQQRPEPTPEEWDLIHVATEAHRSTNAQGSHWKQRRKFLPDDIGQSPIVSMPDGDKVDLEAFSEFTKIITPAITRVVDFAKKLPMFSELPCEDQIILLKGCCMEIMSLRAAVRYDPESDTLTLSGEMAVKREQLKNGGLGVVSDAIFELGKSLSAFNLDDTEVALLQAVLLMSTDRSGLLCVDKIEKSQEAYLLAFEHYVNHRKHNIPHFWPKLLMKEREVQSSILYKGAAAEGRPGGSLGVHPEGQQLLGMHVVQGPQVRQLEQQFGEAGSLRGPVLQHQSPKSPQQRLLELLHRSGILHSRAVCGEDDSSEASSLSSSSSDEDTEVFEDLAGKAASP
# T1 sequence (P18113 whole entry, looked up): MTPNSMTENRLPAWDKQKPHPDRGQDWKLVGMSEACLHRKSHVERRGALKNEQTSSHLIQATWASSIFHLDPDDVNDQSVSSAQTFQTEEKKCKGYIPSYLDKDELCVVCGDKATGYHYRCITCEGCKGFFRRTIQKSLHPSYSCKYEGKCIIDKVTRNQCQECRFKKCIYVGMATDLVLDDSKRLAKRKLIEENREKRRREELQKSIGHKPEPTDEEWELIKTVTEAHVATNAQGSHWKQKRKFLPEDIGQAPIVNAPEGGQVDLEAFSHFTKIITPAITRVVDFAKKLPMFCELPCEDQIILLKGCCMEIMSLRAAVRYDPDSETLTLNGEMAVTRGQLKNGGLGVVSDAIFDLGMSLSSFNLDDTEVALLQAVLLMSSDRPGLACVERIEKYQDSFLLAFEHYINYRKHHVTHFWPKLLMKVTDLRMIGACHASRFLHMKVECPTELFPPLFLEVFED
structure (smiles),measurement,setting,value
CCC(C)(C)C(=O)O[C@H]1C[C@@H](C)C=C2C=C[C@H](C)[C@H](CC[C@@H]3C[C@@H](O)CC(=O)O3)[C@H]21,outcome,[1],inactive
same,outcome,[2],inactive
same,outcome,[3],inactive
same,outcome,[4],inactive
same,outcome,[5],inactive
CC[C@H](C)C(=O)O[C@H]1C[C@@H](C)C=C2C=C[C@H](C)[C@H](CC[C@@H]3C[C@@H](O)CC(=O)O3)[C@H]21,outcome,[1],inactive
same,outcome,[2],inactive
same,outcome,[3],inactive
same,outcome,[4],inactive
same,outcome,[5],inactive
O=P(OC(CCl)CCl)(OC(CCl)CCl)OC(CCl)CCl,AC50,PGR (gene 5241),46.1 µM (active)
same,outcome,[6],inactive
same,outcome,[7],inactive
CC(C)c1cccc(C(C)C)c1N1C(=O)c2ccc(O)cc2C1=O,AC50,PGR (gene 5241),17.3 µM (active)
same,outcome,[6],inactive
same,outcome,[7],inactive
same,outcome,[8],inactive
same,outcome,THRA (gene 7067) [9],inactive
same,AC50,THRB (gene 7068) [10],8.53 µM (active)
same,outcome,[11],inactive
same,outcome,THRB (gene 7068) [12],inactive
same,outcome,[13],inactive
same,outcome,[14],inactive
CC(C)=CCC/C(C)=C\CO,outcome,[15],inactive
same,outcome,THRA (gene 7067) [16],inactive
same,outcome,THRB (gene 7068) [17],inactive
same,outcome,[18],inactive
same,outcome,[19],inactive
